For 35 compounds, outcome and AC50 results are on record in PubChem BioAssay (EPA / NIEHS).

Where “and” joins values, the source holds several entries; their conditions need not be identical. Equal entries are not always repeated. Records with an inconclusive call do not appear. Calls of active or inactive are those of the source. The calls were made as follows, unless noted: active = hit-call score of the fitted dose curve at least 0.9, where 1 is the maximum; inconclusive = response in the unintended direction; inactive = score below 0.9.

human Peroxisome Proliferator-activated Receptor delta (PPARd), PPARD (gene 5467), sequence (Q03181 whole entry, looked up): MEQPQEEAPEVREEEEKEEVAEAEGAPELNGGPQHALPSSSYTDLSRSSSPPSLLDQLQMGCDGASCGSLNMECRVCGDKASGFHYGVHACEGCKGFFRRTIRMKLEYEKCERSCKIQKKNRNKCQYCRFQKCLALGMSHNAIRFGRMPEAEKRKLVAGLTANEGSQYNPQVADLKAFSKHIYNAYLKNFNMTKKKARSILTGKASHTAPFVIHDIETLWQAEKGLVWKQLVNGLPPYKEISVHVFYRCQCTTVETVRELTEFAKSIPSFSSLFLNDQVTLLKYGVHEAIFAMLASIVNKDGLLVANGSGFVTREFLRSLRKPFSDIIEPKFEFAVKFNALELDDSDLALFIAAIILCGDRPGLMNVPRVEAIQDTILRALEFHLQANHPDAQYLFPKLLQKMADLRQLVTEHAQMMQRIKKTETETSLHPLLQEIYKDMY
human Peroxisome Proliferator-activated Receptor alpha (PPARa), PPARA (gene 5465), sequence (Q07869 whole entry, looked up): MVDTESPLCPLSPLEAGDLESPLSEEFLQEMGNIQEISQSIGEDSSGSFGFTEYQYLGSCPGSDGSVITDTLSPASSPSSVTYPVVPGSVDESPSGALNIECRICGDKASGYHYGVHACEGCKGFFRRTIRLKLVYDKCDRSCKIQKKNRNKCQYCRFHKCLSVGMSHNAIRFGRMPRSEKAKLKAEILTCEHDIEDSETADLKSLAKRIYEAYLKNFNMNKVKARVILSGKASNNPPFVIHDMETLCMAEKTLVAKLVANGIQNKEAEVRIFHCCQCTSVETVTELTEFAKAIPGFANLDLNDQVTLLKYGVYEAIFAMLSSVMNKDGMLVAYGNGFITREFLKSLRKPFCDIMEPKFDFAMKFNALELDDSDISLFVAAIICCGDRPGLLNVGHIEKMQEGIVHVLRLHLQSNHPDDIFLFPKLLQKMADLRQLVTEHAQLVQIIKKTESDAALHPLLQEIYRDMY

One experiment has as its target human Peroxisome Proliferator-activated Receptor alpha (PPARa), PPARA (gene 5465) (UniProt Q07869). Description: ATG_PPARa_TRANS: Attagene TRANS-FACTORIAL HepG2 Assay for human Peroxisome Proliferator-activated Receptor alpha (PPARa) (AID 2283001).
Conditions: not given
Summed up:
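HepG2, transient MRTU transfection, 24 h treatment. RT-PCR → FAM labelling → capillary electrophoresis. Fit vs DMSO, positive direction.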
`C#CCC1=C(C)C(OC(=O)C2C(C=C(C)C)C2(C)C)CC1=O` (stereo unspecified): the outcome was inactive.

Take `N#CSCSC#N`: the call was inactive.

With `CN(C)NC(=O)CCC(=O)O`, the call was inactive.

As for `CCOC(=O)COc1cc(-c2nn(C)c(OC(F)F)c2Cl)c(F)cc1Cl`, the compound was called inactive.

In the case of `Cc1nn(-c2cc(NS(C)(=O)=O)c(Cl)cc2Cl)c(=O)n1C(F)F`, the result was inactive.

For the compound `CCCOCC(=Nc1ccc(Cl)cc1C(F)(F)F)n1ccnc1`, the outcome was inactive.

As to `CN1COCN(Cc2cnc(Cl)s2)C1=N[N+](=O)[O-]`, the compound was called inactive.

As for `CCCCOC(=O)c1ccccc1C(=O)O`, the outcome was inactive.

On to `CCNc1nc(Cl)nc(NC(C)(C)C#N)n1`, for which the compound was called inactive.

`Nc1nc(N)nc(NC2CC2)n1`: the call was inactive.

With `CON=C(C(=O)OC)c1ccccc1CON=C(C)c1cccc(C(F)(F)F)c1`, the outcome was inactive.

With `CCCCN(CC)c1c([N+](=O)[O-])cc(C(F)(F)F)cc1[N+](=O)[O-]`, the result was inactive.

`CSc1nc(NC(C)C)nc(NC(C)C)n1`: the compound was called inactive.

As to `Cc1cc(C2CC2)nc(Nc2ccccc2)n1`, the result was inactive.

In the case of `O=[N+]([O-])c1cc(C(F)(F)F)c(Cl)c([N+](=O)[O-])c1Nc1ncc(C(F)(F)F)cc1Cl`, the call was inactive.

Consider `CCC(=O)Nc1ccc(Cl)c(Cl)c1`, for which the compound was classed as inactive.

With `COP(=O)(OC)C(O)C(Cl)(Cl)Cl` (stereo unspecified), the call was inactive.

In the case of `CC(C1CC1)C(O)(Cn1cncn1)c1ccc(Cl)cc1` (stereo unspecified), the compound was called inactive.

For `CN(C)C(=O)Nc1cccc(C(F)(F)F)c1`, the call was inactive.

For `CC(Oc1cccc(Cl)c1)C(=O)O` (stereo unspecified), the result was inactive.

On to `CC(C)N(C(=O)SCC(Cl)=C(Cl)Cl)C(C)C`, for which the compound was called inactive.

On to `CNC(=O)Oc1cccc2c1OC(C)(C)O2`, for which the outcome was inactive.

Regarding `CCCCSP(=O)(SCCCC)SCCCC`, the compound was called inactive.

Turning to `CCOP(=S)(OCC)SCCSCC`, the outcome was inactive.

`C=C(C)[C@H]1Cc2c(ccc3c2O[C@@H]2COc4cc(OC)c(OC)cc4[C@@H]2C3=O)O1`: the compound was called inactive.

On to `CCCSP(=O)(OCC)Oc1ccc(Br)cc1Cl` (stereo unspecified), for which the compound was called inactive.

As to `CCOP(=S)(OCC)Oc1ccc2c(C)c(Cl)c(=O)oc2c1`, the outcome was inactive.

Take `CN(C)[C@@H]1C(=O)C(C(N)=O)=C(O)[C@@]2(O)C(=O)C3=C(O)c4c(O)cccc4[C@@](C)(O)[C@H]3[C@H](O)[C@@H]12`: the call was inactive.

For `C[Si](Cn1cncn1)(c1ccc(F)cc1)c1ccc(F)cc1`, the compound was called inactive.

With `CNC(=O)ON=C(C)SC`, the compound was classed as inactive.

Turning to `CCOC(=O)CC(SP(=O)(OC)OC)C(=O)OCC` (stereo unspecified), the result was inactive.

As for `CCCCOC(=O)[C@@H](C)Oc1ccc(Oc2ccc(C#N)cc2F)cc1`, the result was inactive.

For the compound `COc1ccc(C(=CC(=O)N2CCOCC2)c2ccc(Cl)cc2)cc1OC`, the call was inactive.

As for `CNC(=O)ON=C(SC)C(=O)N(C)C`, the compound was classed as inactive.

In the case of `O=C(O)c1cc(Oc2ccc(C(F)(F)F)cc2Cl)ccc1[N+](=O)[O-]`, the compound was classed as inactive.

The next experiment concerns the target human Peroxisome Proliferator-activated Receptor delta (PPARd), PPARD (gene 5467) (UniProt Q03181). Kind of experiment: ATG_PPARd_TRANS: Attagene TRANS-FACTORIAL HepG2 Assay for human Peroxisome Proliferator-activated Receptor delta (PPARd) (AID 2283002).
Conditions: not given
The gist of the method:
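HepG2 cells transiently transfected with GAL4-UAS multiplexed reporter units driven by exogenous chimeric NR-GAL4 proteins; 24 h compound exposure. Reporter mRNA measured by RT-PCR, 6-FAM primer extension, HpaI digestion and capillary electrophoresis; gain of signal fitted relative to DMSO.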
`C#CCC1=C(C)C(OC(=O)C2C(C=C(C)C)C2(C)C)CC1=O` (stereo unspecified): the call was inactive.

`N#CSCSC#N`: the outcome was inactive.

Consider `CN(C)NC(=O)CCC(=O)O`, for which the compound was classed as inactive.

For `CCOC(=O)COc1cc(-c2nn(C)c(OC(F)F)c2Cl)c(F)cc1Cl`, the result was inactive.

For the compound `Cc1nn(-c2cc(NS(C)(=O)=O)c(Cl)cc2Cl)c(=O)n1C(F)F`, the call was inactive.

For the compound `CCCCOC(=O)c1ccccc1C(=O)O`, the result was inactive.

For the compound `CCNc1nc(Cl)nc(NC(C)(C)C#N)n1`, the outcome was inactive.

As for `Nc1nc(N)nc(NC2CC2)n1`, the compound was called inactive.

Consider `CON=C(C(=O)OC)c1ccccc1CON=C(C)c1cccc(C(F)(F)F)c1`, for which the compound was called inactive.

For the compound `Cc1cc(C2CC2)nc(Nc2ccccc2)n1`, the compound was classed as inactive.

As to `O=[N+]([O-])c1cc(C(F)(F)F)c(Cl)c([N+](=O)[O-])c1Nc1ncc(C(F)(F)F)cc1Cl`, the compound was classed as inactive.

In the case of `COP(=O)(OC)C(O)C(Cl)(Cl)Cl` (stereo unspecified), the call was inactive.

Turning to `CC(C1CC1)C(O)(Cn1cncn1)c1ccc(Cl)cc1` (stereo unspecified), the compound was called inactive.

With `CC(Oc1cccc(Cl)c1)C(=O)O` (stereo unspecified), the call was inactive.

Take `CC(C)N(C(=O)SCC(Cl)=C(Cl)Cl)C(C)C`: the compound was classed as inactive.

Take `CNC(=O)Oc1cccc2c1OC(C)(C)O2`: the compound was called inactive.

For the compound `CCCCSP(=O)(SCCCC)SCCCC`, the compound was classed as inactive.

For `CCOP(=S)(OCC)SCCSCC`, the call was inactive.

Consider `C=C(C)[C@H]1Cc2c(ccc3c2O[C@@H]2COc4cc(OC)c(OC)cc4[C@@H]2C3=O)O1`, for which the outcome was inactive.

On to `CCOP(=S)(OCC)Oc1ccc2c(C)c(Cl)c(=O)oc2c1`, for which the outcome was inactive.

With `C[Si](Cn1cncn1)(c1ccc(F)cc1)c1ccc(F)cc1`, the compound was called inactive.

`CNC(=O)ON=C(C)SC`: the compound was classed as inactive.

For the compound `CCOC(=O)CC(SP(=O)(OC)OC)C(=O)OCC` (stereo unspecified), the result was inactive.

Regarding `CCCCOC(=O)[C@@H](C)Oc1ccc(Oc2ccc(C#N)cc2F)cc1`, the call was inactive.

On to `COc1ccc(C(=CC(=O)N2CCOCC2)c2ccc(Cl)cc2)cc1OC`, for which the compound was called inactive.

For the compound `CNC(=O)ON=C(SC)C(=O)N(C)C`, the result was inactive.

Read-out in a further experiment: Intercellular Adhesion Molecule 1 (ICAM1), ICAM1 (gene 3383)
Kind of experiment: BSK_3C_ICAM1: BioMAP Diversity Plus: 3C Assay for Intercellular Adhesion Molecule 1 (ICAM1) Biomarker Activity (AID 2283003; active = hit-call score of the fitted dose curve at least 0.9, where 1 is the maximum; inactive = score below 0.9). The note with it: primary human endothelial cells (HUVEC); actives raise or lower the signal. The gist of the method:
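ELISA readout of ICAM1 in human umbilical vein endothelial cells in the 3C system, taken 24 h post-dose. Gain or loss of signal versus DMSO was fitted in both directions, with SRB total-protein staining run in parallel.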
`C#CCC1=C(C)C(OC(=O)C2C(C=C(C)C)C2(C)C)CC1=O` (stereo unspecified): the outcome was inactive.

Consider `N#CSCSC#N`, for which the concentration at half-maximal activity (AC50) was 8.09 µM (active).

In the case of `CN(C)NC(=O)CCC(=O)O`, the result was inactive.

As to `CCOC(=O)COc1cc(-c2nn(C)c(OC(F)F)c2Cl)c(F)cc1Cl`, the outcome was inactive.

Regarding `Cc1nn(-c2cc(NS(C)(=O)=O)c(Cl)cc2Cl)c(=O)n1C(F)F`, the result was inactive.

For `CCCOCC(=Nc1ccc(Cl)cc1C(F)(F)F)n1ccnc1`, the concentration at half-maximal activity (AC50) is 29.7 µM (active).

Regarding `CN1COCN(Cc2cnc(Cl)s2)C1=N[N+](=O)[O-]`, the result was inactive.

For `CCCCOC(=O)c1ccccc1C(=O)O`, the result was inactive.

For `CCNc1nc(Cl)nc(NC(C)(C)C#N)n1`, the outcome was inactive.

Take `Nc1nc(N)nc(NC2CC2)n1`: the outcome was inactive.

On to `CON=C(C(=O)OC)c1ccccc1CON=C(C)c1cccc(C(F)(F)F)c1`, for which the result was inactive.

On to `CCCCN(CC)c1c([N+](=O)[O-])cc(C(F)(F)F)cc1[N+](=O)[O-]`, for which the result was inactive.

Consider `CSc1nc(NC(C)C)nc(NC(C)C)n1`, for which the outcome was inactive.

`Cc1cc(C2CC2)nc(Nc2ccccc2)n1`: the result was inactive.

For `O=[N+]([O-])c1cc(C(F)(F)F)c(Cl)c([N+](=O)[O-])c1Nc1ncc(C(F)(F)F)cc1Cl`, the half-maximal activity concentration (AC50) is 3.09 µM (active) and 3.8 µM (active).

On to `CCC(=O)Nc1ccc(Cl)c(Cl)c1`, for which the outcome was inactive.

Take `COP(=O)(OC)C(O)C(Cl)(Cl)Cl` (stereo unspecified): the outcome was inactive.

Take `CC(C1CC1)C(O)(Cn1cncn1)c1ccc(Cl)cc1` (stereo unspecified): the outcome was inactive.

With `CN(C)C(=O)Nc1cccc(C(F)(F)F)c1`, the outcome was inactive.

For the compound `CC(Oc1cccc(Cl)c1)C(=O)O` (stereo unspecified), the result was inactive.

For `CC(C)N(C(=O)SCC(Cl)=C(Cl)Cl)C(C)C`, the concentration at half-maximal activity (AC50) was 30.9 µM (active).

For the compound `CNC(=O)Oc1cccc2c1OC(C)(C)O2`, the outcome was inactive.

Regarding `CCCCSP(=O)(SCCCC)SCCCC`, the result was inactive.

Regarding `CCOP(=S)(OCC)SCCSCC`, the outcome was inactive.

Turning to `C=C(C)[C@H]1Cc2c(ccc3c2O[C@@H]2COc4cc(OC)c(OC)cc4[C@@H]2C3=O)O1`, the result was inactive.

In the case of `CCCSP(=O)(OCC)Oc1ccc(Br)cc1Cl` (stereo unspecified), the result was inactive.

For `CCOP(=S)(OCC)Oc1ccc2c(C)c(Cl)c(=O)oc2c1`, the outcome was inactive.

Regarding `CN(C)[C@@H]1C(=O)C(C(N)=O)=C(O)[C@@]2(O)C(=O)C3=C(O)c4c(O)cccc4[C@@](C)(O)[C@H]3[C@H](O)[C@@H]12`, the outcome was inactive.

With `C[Si](Cn1cncn1)(c1ccc(F)cc1)c1ccc(F)cc1`, the result was inactive.

For the compound `CNC(=O)ON=C(C)SC`, the result was inactive.

Take `CCOC(=O)CC(SP(=O)(OC)OC)C(=O)OCC` (stereo unspecified): the outcome was inactive.

In the case of `CCCCOC(=O)[C@@H](C)Oc1ccc(Oc2ccc(C#N)cc2F)cc1`, the result was inactive.

On to `COc1ccc(C(=CC(=O)N2CCOCC2)c2ccc(Cl)cc2)cc1OC`, for which the result was inactive.

On to `CNC(=O)ON=C(SC)C(=O)N(C)C`, for which the outcome was inactive.

Take `O=C(O)c1cc(Oc2ccc(C(F)(F)F)cc2Cl)ccc1[N+](=O)[O-]`: the result was inactive.

Usually AC50 stands for the midpoint of the concentration-response curve, whichever way the signal moves.
